From PubChem BioAssay
In the library only some 7.8% were active in any assay of this set; here they are far more common.
Marburg entry inh: qHTS for inhibitors of binding or entry into cells for Marburg Virus | Marburg virus pseudotyped entry inhibition, cell reporter | 300,000 compounds, 1.8% hits | Potency, µM (titrated, usually from 37.8 µM), without a hit: top-dose activity change, negative = inhibition, hits mostly inhibitors; calls by dose curve; tested in HEK293 cells; also: potency is read from the fitted curve at half-maximal effect
HCV inh: qHTS Assay for Inhibitors of Hepatitis C Virus (HCV); Potency, µM (doses to about 41.8 µM), for inactives: at the top dose activity change, negative = inhibition, usual class: inhibitors; 340,000 compounds, 3.4% hits; Huh7.5.1 HCVcc-Cre infection, luciferase reporter, 44 h; AID 651820, 2012; active = well fitted inhibition curve with a large enough effect; inconclusive = small, poorly fitted or top-dose-only effect, or another doubt; inactive = no such curve, though single readings can be large or run the other way; also: potency is read from the fitted curve at half-maximal effect
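Seed cells (1,000/well) for 4 h; treat with compound and infect with HCVcc-Cre, moi about 0.5. Incubate 44 h, then detect luciferase activity.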
Vaccinia Venus: qHTS for Stage-Specific Inhibitors of Vaccinia Orthopoxvirus: Venus Reporter Primary qHTS. Vaccinia virus Venus reporter expression, fluorescence. Potency, µM (highest dose often 36.5 µM), for the others: at the highest dose activity change, negative = inhibition, most hits filed as inhibitors. 330,000 compounds, 0.46% hits; calls by dose curve; tested in A549 cells; also: potency is read from the fitted curve at half-maximal effect; nearly all actives have a fitted effect of over 30% in size
Lassa entry inh: qHTS for Inhibitors of binding or entry into cells for Lassa Virus. Potency, µM (series often up to 37.9 µM), for inactives: at the top dose activity change, negative = inhibition, usual class: inhibitors. Lassa virus pseudotype entry inhibition, cell reporter. 300,000 compounds, 1.2% hits; calls by dose curve; tested in HEK293 cells; also: potency is read from the fitted curve at half-maximal effect; nearly all actives have a fitted effect of over 50% in size
Vaccinia mCherry: qHTS for Stage-Specific Inhibitors of Vaccinia Orthopoxvirus: mCherry Reporter Primary qHTS; Potency, µM (series often up to 36.5 µM), for inactives: at the highest dose activity change, negative = inhibition, most hits filed as inhibitors; 310,000 compounds, 0.63% hits; Vaccinia virus mCherry reporter infection, fluorescence; calls by dose curve; tested in A549 cells; also: potency is read from the fitted curve at half-maximal effect; nearly all actives have a fitted effect of over 35% in size
HCMV inh: qHTS Assay for inhibitors of the human cytomegalovirus (HCMV); HFF cells, HCMV-luciferase reporter, 72 h; hits give low values; activity change, negative = inhibition, % at 57.5 µM; 410,000 compounds, 4.5% hits; in the data active = activity change below about -60%; inconclusive = no clear call, values can overlap the other calls; inactive = above about -39%
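Cell-based, HFFs, 1000 cells/well, 16 h 37C; cpds in DMSO + HCMV-luc, MOI 1 PFU/cell; 72 h 37C; OneGlo luminescence after 5 min RT; norm. to buffer vs Salinomycin 10uM.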
Starred values were filed as active, the others as inactive; i = inactive; ? = inconclusive; . = no result shown; ! = not confirmed by another sample; [ ] = remark or other dose. % is scaled to controls: 0 for no effect and ±100 for the full control effect.

SMILES	Marburg entry inh	HCV inh	Vaccinia Venus	Lassa entry inh	Vaccinia mCherry	HCMV inh
CC(=O)C1=C(c2ccc(Cl)cc2)N(C(C)=O)n2c(nnc2C2CCCCC2)S1	.	.	-16%	?	-15%	-15
CCN1C(=O)[C@H]2[C@@H](c3ccc(OC)cc3)N3C(=O)CN(CC4CC4)C(=O)[C@@]3(C)[C@H]2C1=O	.	10µM*	1%	.	-19%	-12
O=C(NC1(C(F)(F)F)C(=O)Nc2c1c(=O)[nH]c(=O)n2CCc1ccccc1)c1ccc(Cl)cc1Cl (stereo not drawn)	?	.	6%	19%[46.1 µM]	3%	14
O=c1oc2ccccc2c2c1nnn2CCO	18%[46.1 µM]	20%	-13%	9%	-21%	-63*
Cc1ccc2c(CC(=O)N(Cc3cccc(Cl)c3)C3CCS(=O)(=O)C3)coc2c1 (stereo not drawn)	-29%[46.1 µM]	.	-8%	-11%[46.1 µM]	-12%	10
O=c1c2ccc(Cl)cc2nc(-c2ccc([N+](=O)[O-])cc2)n1O	?	-23%	-25%	?	i	-98*
CN1OC(C)(CC(=O)NCCc2ccccc2)N=C1c1ccccc1F (stereo not drawn)	.	.	.	.	.	37
Cc1nnnn1/C(=C\c1ccccc1)C(=O)OCC(=O)NC1CCCCC1	11µM*	34%	?	?	?	8
Cc1nn(C2CCS(=O)(=O)C2)c(Cl)c1/C=C/C(=O)OCC(=O)c1c[nH]c2ccccc12 (stereo not drawn)	?	22µM*	-17%	-15%	-17%	12
COc1ccc(OC)c(-c2cc(C(=O)Nc3c(C)nn(Cc4ccc(Cl)cc4)c3C)no2)c1	?	14µM*	.	?	.	-13
Clc1ccc(/C=C/c2ccc3ccccc3n2)cc1Cl	.	.	-25%	.	-11%	.
Cc1nn(Cc2ccc(Cl)cc2)c(C)c1NC(=O)c1cc(C(C)C)on1	?	11µM*	-2%	-28%[46.1 µM]	-27%	?
O=C(NC1CCCCC1)c1ccc(-c2ccccc2F)o1	?	0.71µM*	-16%	?	-15%	164
COc1ccc(CCN2C(=O)NC(NC(=O)c3ccccc3OC)(C(F)(F)F)C2=O)cc1OC (stereo not drawn)	26%[46.1 µM]	.	-3%	16%[46.1 µM]	-11%	8
COc1ccc(C(=O)NCCc2csc(-c3ccc(Cl)cc3)n2)c(OC)c1	.	.	-5%	-16%[46.1 µM]	4%	-16
Fc1cccc(/C=N/Nc2ccc3ccccc3n2)c1	6.3µM*	-12%	-13%	?	-9%	2
O=c1c2ccccc2nc(/C=C\c2cccc(Br)c2)n1-c1ccc(O)cc1	.	.	-15%	?	-22%	-92*
Oc1ccc(-c2cnc(-c3ccc(O)cc3)nc2)cc1	1.1µM*	-16%	-10%	3.2µM*	-10%	47
COc1cc(C2c3cc4c(cc3C3OC(=O)C2C3CO)OCO4)cc(OC)c1OC (stereo not drawn)	.	.	?	.	-8%	-76*
O=C(NCC(c1ccc2c(c1)OCO2)N1CCOCC1)C(=O)Nc1ccccc1 (stereo not drawn)	.	.	-7%	2%[46.1 µM]	-4%	12
CC(=O)c1c(C)[nH]c(C(=O)Nc2ccc3c(c2)OCCO3)c1C	?	-14%	-14%	?	-18%	300
O=c1c2nncn2ccn1-c1ccc(F)c(F)c1	11%[46.1 µM]	.	5%	16%[46.1 µM]	-5%	3
CCCCN(CC)CCCNC(=O)CS(=O)(=O)Cc1nc(-c2ccc(C)cc2)oc1C	-1%[46.1 µM]	.	-23%	?	-21%	?
COC(=O)C1=C(c2ccc(-c3ccccc3)c(F)c2)C[C@@H]2CC[C@H]1N2C(=O)NCc1cc(C)oc1C(F)(F)F	.	?	?	.	-15%	-8
COc1ccc(CNCCC(c2ccc(C)cc2)c2ccco2)cc1 (stereo not drawn)	28µM*	.	-20%	-20%[46.1 µM]	-20%	-78*
SMILES	Marburg entry inh	HCV inh	Vaccinia Venus	Lassa entry inh	Vaccinia mCherry	HCMV inh
CC1=C(C(=O)N2CCN(c3cccc(C)c3C)CC2)C2(CCCCC2)OC1=O	2%[46.1 µM]	.	-10%	?	i	-18
CCN1/C(=C\C=C2\C(=O)N(c3ccccc3)C(=S)N2C)Sc2ccccc21	15%[46.1 µM]	-16%	2%	?	-10%	-64*
COc1cc(NCCCCC(C)N)c2nccc(C)c2c1 (stereo not drawn)	.	.	?	.	?	-71*
COc1cc([C@@H]2C(C#N)=C(N)Oc3cc(C)n(CCN4CCOCC4)c(=O)c32)cc(OC)c1OC	0%	.	.	.	.	.
CC(=O)NC(Cc1cccc(C)c1)C(=O)NC1CCN(C(=O)c2ccc([N+](=O)[O-])cc2)CC1 (stereo not drawn)	-1%	19%	4%	-6%	i	-74*
O=C(CSc1nnc(NC(=O)c2cccc(Br)c2)s1)NCC1CCCO1 (stereo not drawn)	-7%	9%	-10%	-15%	i	-98*
CN(C)CCC(c1ccc(Cl)cc1)c1ccccn1 (stereo not drawn)	2.8µM*!	?	-19%	-18%	-2%	-16
CCN(CC)c1nc(Nc2ccccc2)nc(Oc2ccc(C(=O)OC)cc2)n1	?	?	.	2%	.	23
Cc1ccc(CNc2nc(CN3CCN(C=O)CC3)nc3ccccc23)o1	.	.	1%	.	-3%	.
COc1ccc(Cl)cc1NC(=O)c1cc(S(=O)(=O)N(C)Cc2ccccc2)ccc1F	.	.	-15%	13%[46.1 µM]	-10%	-20
CCC(C)(C)n1nnnc1C(c1cccc(C#N)c1)N1CCN(c2cc(C)ccc2C)CC1 (stereo not drawn)	2.9µM*	6%	-4%	?	-9%	1
Fc1ccc(/C=N/n2c(C3CCCCC3)n[nH]c2=S)cc1	.	4%	.	.	.	24
Cc1cc(N2CCN(C)CC2)ccc1NC(=O)c1ccc(-c2ccc(Cl)cc2)o1	?	14µM*	-14%	?	?	?
O=C(CSc1nc2c([nH]c3ccccc32)c(=O)n1-c1ccccc1)c1ccc(Cl)cc1	.	.	-16%	-1%[46.1 µM]	-19%	13
CC(C)(C)c1ccc(OCC(=O)N2CCN(c3ccccn3)CC2)cc1	.	-15%	.	.	.	-94*
COc1ccccc1NC(=O)CN1C(=O)C(C)(C)c2ccccc21	.	.	3%	-4%[46.1 µM]	-11%	4
O=C1[C@@H]2[C@H](ON(c3ccccc3)[C@H]2c2ccncc2)C(=O)N1c1ccc(Br)cc1	-21%	.	.	.	.	.
O=c1c2ccccc2nc(/C=C/c2ccc(O)cc2)n1-c1ccccc1O	.	-22%	.	.	.	-39
CCC(=O)Nc1nnc(SCC(=O)NCC2CCCO2)s1 (stereo not drawn)	16%	3.5µM*	-21%	?	-17%	9
CCN(CC)CCNC(=O)c1sc2nc3n(c(=O)c2c1C)CCCCC3	.	.	-7%	10%[46.1 µM]	-1%	-9
CCCCCCc1cc2cc(-c3nnc(-c4ccccc4OC)o3)c(=O)oc2cc1O	?	-7%	-15%	?	?	-74*
COC(=O)c1ccc(NC(=S)NCCc2cccc(C)c2)cc1	-24%	22µM*	.	8%	.	-20
CCOc1cc(C(=O)N/N=C/c2ccoc2)cc(OCC)c1OCC	.	-16%	.	.	.	-88*
